Test results taken from PubChem BioAssay AID686979 (National Center for Advancing Translational Sciences (NCATS), 2013).
Among all 420,000 compounds or so, about 50,000 (12%) were called active. Entries that show only a call come without a potency. Not shown: some 26% with an inconclusive outcome. The call rests on the fitted dose curve; in most records, active means well fitted inhibition curve with a large enough effect; inconclusive means small, poorly fitted or top-dose-only effect; inactive means flat fitted curve, though single readings scatter. Only a selection was taken, and actives are over-represented in it overall.

experiment: qHTS for Inhibitors of human tyrosyl-DNA phosphodiesterase 1 (TDP1): qHTS in cells in presence of CPT; settings: chicken DT40 Tdp1-/-;hTDP1 cells + 20 nM CPT, ATP luminescence, 48 h; series mostly up to 46.2 µM; further: nearly all actives have a fitted effect of over 55% in size
How it was run: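 Chicken DT40 Tdp1-/- cells stably complemented with human TDP1 were seeded at 400 cells/well in medium containing 20 nM camptothecin, exposed to pin-transferred compounds, and grown at 37 °C for at least 48 hr. Viability was read as ATP luminescence.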
Potency means the concentration at half of the fitted maximal effect.

Structure (SMILES) | Potency
Cc1nc2ccccn2c1P(=S)(N1CCCCC1)N1CCCCC1 | 20.6 µM (active)
CCOCCCNC(=O)c1c(NC(=O)c2nc(SC)ncc2Cl)sc2c1CCCC2 | 6.51 µM (active)
Fc1ccc(C(OCCN2CCN(C/C=C\c3ccccc3)CC2)c2ccc(F)cc2)cc1 | 5.31 µM (active)
ClC(Cl)(Cl)c1ccccc1 | inactive
N[C@H](Cc1o[nH]c(=O)c1Cl)C(=O)O | inactive
O=c1c2ccccc2nc(-c2ccccc2)n1-c1ccccn1 | inactive
COc1ccccc1N=Nc1c(O)[nH]c(=S)[nH]c1=O | inactive
CN(C)CC1CCCCC1=O (centres undefined) | 5.8 µM (active)
c1ccc2sc(SNC3CCCCC3)nc2c1 | inactive
c1ccc2sc(N3CCNCC3)nc2c1 | inactive
Cc1ccc(S(=O)(=O)N(C)c2ccc(C(=O)NCC3(N(C)C)CCCCC3)cc2)cc1 | inactive
CC(Cc1ccccc1)NC=O (centres undefined) | inactive
COc1ccc(-n2c(-c3ccccc3)nc3ccccc3c2=O)cc1 | 18.4 µM (active)
CNCC[C@H](Oc1ccc(C(F)(F)F)cc1)c1ccccc1 | 7.5 µM (active)
N#CC1=C(N)Oc2c(c(=O)oc3ccccc23)C1c1ccccc1OC(=O)c1cccs1 (centres undefined) | 18.4 µM (active)
Cc1cc(C(=O)OCC(=O)Nc2c(F)cccc2F)c(C)n1C1CC1 | inactive
CC(=NC1CCN(Cc2ccccc2)CC1)c1c(O)n(C)c(=O)n(C)c1=O | inactive
COP(=O)(OC)C(NC(=O)c1ccc(C)cc1)C(Cl)(Cl)Cl (centres undefined) | inactive
O=C(N/N=C/c1c(O)n(Cc2ccccc2)c(=O)[nH]c1=O)c1ccccc1 | inactive
O=C1NC(=O)N(Cc2ccco2)C(=O)/C1=C\c1cccn1CCOc1ccccc1 | inactive
O=C(O)C1CSC(c2cccnc2)N1 (centres undefined) | inactive
CCN1CCN(C(=O)Cc2coc3cc(C)cc(C)c23)CC1 | inactive
CN(C)S(=O)(=O)c1cc(C(=O)N2CCC(C(=O)O)(c3ccccc3)CC2)ccc1Cl | inactive
CC(=O)C12CC(C)=C(C)CC1CC1C3CCC4=CC(=O)CCC4(C)C3CCC12C (centres undefined) | 13 µM (active)
CCN1CCN(Cc2cc(OC)c3c(c2)OCO3)CC1 | inactive
COc1ccc(NC(=O)c2cn(CCC#N)nc2-c2ccc([N+](=O)[O-])cc2)cc1 | inactive

Structure (SMILES) | Potency
CCOP(=O)(OCC)C(O)c1ccc(OC)cc1OC (centres undefined) | inactive
O=C(Nc1cccc(OC(=O)N2CCCCC2)c1)N1CCOCC1 | inactive
CN(C)CC1Oc2ccccc2OC1(O)c1ccccc1 (centres undefined) | 2.06 µM (active)
COc1cc([C@@H]2c3cc4c(cc3[C@H](OC(C)=O)[C@H]3COC(=O)[C@H]23)OCO4)cc(OC)c1OC | 0.0794 µM (active)
COc1cc(C(c2c(O)c3ccccc3oc2=O)c2c(C)n(C)n(-c3ccccc3)c2=O)ccc1O (centres undefined) | inactive
CC(=O)Cc1ccc(OC(C)C)cc1 | inactive
CCOC(=O)C1=C(C)OC(N)=C(C(=O)OC)C12C(=O)Nc1ccc(Br)cc12 (centres undefined) | inactive
COC(=O)C1=C(c2ccc(F)cc2OCc2ccccc2)C[C@@H]2CC[C@H]1N2C(=O)NCc1ccc(OC)c(OC)c1 | 18.4 µM (active)
C[C@]12CCC3C(CC[C@H]4C[C@@H](O)CC[C@]34C)C1C[C@@H](O)[C@H]2O (some centres undefined) | inactive
CN(C)c1nc(N(C)C)nc(N(C#N)CCCl)n1 | inactive
COC12CC[C@@]3(C[C@@H]1C(C)(O)C(C)(C)C)[C@H]1Cc4ccc(O)c5c4[C@@]3(CCN1CC1CC1)[C@H]2O5 (some centres undefined) | 24.1 µM (active)
COc1ccccc1-n1c(O)c(C=NC2CC2)c(=O)[nH]c1=O | inactive
O=c1c2ccccc2nc(/C=C/c2ccco2)n1-c1ccccc1O | 14.6 µM (active)
CN1CCN(C(=S)SCC(=O)Nc2ccc(Cl)cc2C(=O)c2ccccc2)CC1 | 14.6 µM (active)
Cc1cc(=O)oc2c(C)c(OCC(=O)N3CCN(Cc4ccc5c(c4)OCO5)CC3)ccc12 | inactive
Fc1cccc(F)c1CN1CCN(Cc2c(F)cccc2F)CC1 | inactive
OC(CNC1CCCCC1)c1ccccc1 (centres undefined) | inactive
Cc1ccc(C)c(NC2=NCCCS2)c1 | inactive
COC(=O)C1=C(c2ccc(F)cc2OCc2ccccc2)C[C@@H]2CC[C@H]1N2C(=O)NCc1ccc(Cl)cc1 | 20.6 µM (active)
COP(=O)(NS(=O)(=O)c1ccccc1)OC | inactive
COC(=O)C1=C(c2c(C)noc2C)C[C@@H]2CC[C@H]1N2C(=O)NCc1ccc2c(c1)OCO2 | inactive
CCOC(=O)[C@]12Cc3ccccc3[C@H]1N(C1CCCCC1)C(=O)c1cc(OC)ccc12 | 2.91 µM (active)
COc1ccccc1C(=O)N[C@@H]1c2ccccc2C2(CCN(Cc3nc(C(C)C)cs3)CC2)[C@H]1O | 2.06 µM (active)
C=CCN1C(=O)C2(C(C(=O)OCC)=C(N)Oc3c2c(=O)oc2ccccc32)c2ccccc21 (centres undefined) | inactive
Nc1ccc(C(=O)N/N=C2/CN3CCC2CC3)cc1 | inactive
COCCCNC(=O)CC1C[C@H](C(=O)N2CCCCC2)[C@@]2(CCc3ccccc3)c3[nH]c4ccccc4c3CCN2C1=O (some centres undefined) | 23.1 µM (active)

Structure (SMILES) | Potency
Cc1cc2ccccn2c1C(C[N+](=O)[O-])c1c(F)cccc1Cl (centres undefined) | 18.4 µM (active)
Cc1ccc2c(c1)C1CN(C)CCC1N2C(=O)Cn1nnc(-c2ccccc2F)n1 (centres undefined) | inactive
CCOC(=O)c1c(N)n(CCN2CCOCC2)c2nc3ccccc3nc12 | inactive
CC[N+]1(C)CCCC(OC(=O)C(O)(c2ccccc2)c2ccccc2)C1 (centres undefined) | inactive
COc1ccc(NC(=O)N2CCC3(CC2)OCCO3)c(OC)c1 | inactive
COC(=O)N1C(c2ccccc2)C1c1ccccc1 (centres undefined) | inactive
c1cc2c(cc1CCNC1CCCCCC1)OCO2 | inactive
CCOC(=O)c1cccc(C2=C(CNC(=O)c3ccncc3)[C@H]3CC[C@@H](C2)N3Cc2ccccc2)c1 | inactive
COC(=O)C(c1ccccc1)N1CCCCCC1 (centres undefined) | inactive
COC([CH2][Hg])CNC(=O)c1ccccc1OCC(=O)O (centres undefined) | 1.06 µM (active)
C=CCN(CC=C)C(=O)Nc1ccc(OCC)cc1 | inactive
O=c1c2ccccc2nc(/C=C/c2ccc(F)cc2)n1-c1ccccc1O | 23.1 µM (active)
CC(=O)c1c(O)c(C)c(O)c(Cc2c(O)c3c(c(C(=O)/C=C/c4ccccc4)c2O)OC(C)(C)C=C3)c1O | 29.9 µM (active)
CCN(CC)CCOC(=O)c1cc2cc(COC)ccc2o1 | inactive
CC(C)=C[C@@H]1[C@@H](C(=O)OCc2coc(Cc3ccccc3)c2)C1(C)C | inactive
C/C(CCc1c[nH]c2ccccc12)=N\O | inactive
COC(=O)CN(CCCl)P1(=O)OCCCN1CCCl (centres undefined) | inactive
CNC(=O)Nc1ccc(C(O)(C(=O)OC)C(F)(F)F)cc1 (centres undefined) | inactive
CN1C2CC3CC1C(O3)C2O (centres undefined) | inactive
O=C1/C(=C\c2ccc3c(c2)OCO3)N2CCC1CC2 | inactive
CC1=CC(=O)C2=C(C)C[C@H](O)[C@H]3[C@H](C)C(=O)O[C@@H]3C12 (some centres undefined) | inactive
CCN(N=Nc1nonc1OC)c1nonc1OC | inactive
Cc1cc(C=C2C(=O)NC(=O)NC2=O)c(C)n1-c1ccncc1 | inactive
C=CC12CN(C)[C@@H]3C4CO[C@H](C[C@H]41)[C@]1(C(=O)Nc4ccccc41)[C@@H]32 (some centres undefined) | inactive
ClCCN(CCCl)c1ccc(C=Nc2ccc(/C=C/c3ccnc4ccccc34)cc2)cc1 | 10 µM (active)
O=S(=O)(O)C(F)(F)C(F)(F)C(F)(F)C(F)(F)F | inactive

Structure (SMILES) | Potency
CC(C)CN1CCN(Cc2ccccc2C(F)(F)F)CC1CCO (centres undefined) | inactive
C[C@]12CCC3C(CC[C@H]4[C@H](O)[C@H](O)CC[C@]34C)C1CC[C@@H]2O (some centres undefined) | inactive
COc1ccc(CCn2c(O)c(C=NC3CC3)c(=O)[nH]c2=O)cc1OC | inactive
CN(C)C(=O)Oc1ccc(NC(=O)N2CCOCC2)cc1 | inactive
O=C1NC(=O)C(CCOc2ccccc2)(CCc2ccccc2)C(=O)N1 | inactive
CCC/C(=N\O)c1c[nH]c2ccccc12 | inactive
Cc1ccsc1C(=O)C1CCCN(Cc2ccc(O)cc2)C1 (centres undefined) | inactive
COc1ccccc1NC(=O)N1C[C@@H]2C[C@@H](C1)c1cccc(=O)n1C2 | inactive
C[C@@H]1C[C@@H]2O[C@H]2/C=C\C=C\C(=O)Cc2c(Cl)c(O)cc(O)c2C(=O)O1 | 0.0411 µM (active)
O=C1NC(=O)N(CCc2ccc(F)cc2)C(=O)/C1=C/C=C/c1ccccc1 | 3.26 µM (active)
CCOc1ccc(C2SCC(=O)Nc3c2c(C)nn3C2CCOC(C)(C)C2)cc1 (centres undefined) | inactive
CC1(C)Cc2c(C#N)c(N3CCNCC3)nc(-c3ccco3)c2CS1 | 18.4 µM (active)
Cn1cc(/C=C/c2nc3ccccc3c(=O)n2-c2ccccc2)c2ccccc21 | 10.3 µM (active)
CCCCn1c(O)c(C(CC)=NCc2ccco2)c(=O)[nH]c1=O | inactive
CC(=O)c1ccc(OC(NC(=O)Cc2ccccc2)C(Cl)(Cl)Cl)cc1 (centres undefined) | inactive
CN(C(=O)CSc1nc2ccc(NC(=O)COc3ccccc3)cc2s1)c1ccccc1 | 25.9 µM (active)
CCCOC(=O)C1C2c3ccccc3C(c3ccccc32)C1C(=O)O (centres undefined) | inactive
O=C(O)/C=C/c1ccc2c(c1)OCO2 | inactive
CC(=O)N1CN2CN(C(C)=O)CC(C(=O)c3ccc(Br)cc3)(C2)C1 | inactive
OC[C@@H]1CN(Cc2ccncc2)C[C@H](n2cnc3c(N4CCN(c5ccccc5)CC4)ncnc32)O1 | 2.06 µM (active)
C/C=C/CC1(CC)C(=O)NC(=S)NC1=O | inactive
O=C(c1cc(S(=O)(=O)N2CCOCC2)ccc1F)N1CCC2(CC1)OCCO2 | inactive
C=CCn1c(O)c(/C=N/N2CCOCC2)c(=O)[nH]c1=S | inactive
Cc1ccc(Cn2nnnc2CN2CCC(n3nnc4ccccc43)CC2)cc1 | inactive
O=C(CN1CCCCC1)Nc1ccc(Br)cc1C(=O)c1ccccc1Cl | inactive
CCc1nnc(NS(=O)(=O)c2ccc(N=Cc3c(O)n(-c4ccccc4)c(=O)[nH]c3=O)cc2)s1 | inactive
